This note sets out measurements from PubChem BioAssay.

Test [1] deals with Nuclear receptor coactivator 1 (Homo sapiens) (UniProt Q15788). The test can be described thus: NCOA1 GAL4-fusion reporter inhibition – cell-based, luminescence, quadruplicate, confirmation (AID 588820;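 active = mean inhibition above 46.68%, the untreated control wells mean plus 3 SD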;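 also: 0% = DMSO wells and 100% = gossypol 36 µM treated wells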). Conditions: HEK293 GAL4-SRC1 luciferase reporter, at 3.6 µM, stronger effect = higher value.
Sequence of Nuclear receptor coactivator 1 (Homo sapiens) (Q15788 whole entry, looked up, the tested form may be a part): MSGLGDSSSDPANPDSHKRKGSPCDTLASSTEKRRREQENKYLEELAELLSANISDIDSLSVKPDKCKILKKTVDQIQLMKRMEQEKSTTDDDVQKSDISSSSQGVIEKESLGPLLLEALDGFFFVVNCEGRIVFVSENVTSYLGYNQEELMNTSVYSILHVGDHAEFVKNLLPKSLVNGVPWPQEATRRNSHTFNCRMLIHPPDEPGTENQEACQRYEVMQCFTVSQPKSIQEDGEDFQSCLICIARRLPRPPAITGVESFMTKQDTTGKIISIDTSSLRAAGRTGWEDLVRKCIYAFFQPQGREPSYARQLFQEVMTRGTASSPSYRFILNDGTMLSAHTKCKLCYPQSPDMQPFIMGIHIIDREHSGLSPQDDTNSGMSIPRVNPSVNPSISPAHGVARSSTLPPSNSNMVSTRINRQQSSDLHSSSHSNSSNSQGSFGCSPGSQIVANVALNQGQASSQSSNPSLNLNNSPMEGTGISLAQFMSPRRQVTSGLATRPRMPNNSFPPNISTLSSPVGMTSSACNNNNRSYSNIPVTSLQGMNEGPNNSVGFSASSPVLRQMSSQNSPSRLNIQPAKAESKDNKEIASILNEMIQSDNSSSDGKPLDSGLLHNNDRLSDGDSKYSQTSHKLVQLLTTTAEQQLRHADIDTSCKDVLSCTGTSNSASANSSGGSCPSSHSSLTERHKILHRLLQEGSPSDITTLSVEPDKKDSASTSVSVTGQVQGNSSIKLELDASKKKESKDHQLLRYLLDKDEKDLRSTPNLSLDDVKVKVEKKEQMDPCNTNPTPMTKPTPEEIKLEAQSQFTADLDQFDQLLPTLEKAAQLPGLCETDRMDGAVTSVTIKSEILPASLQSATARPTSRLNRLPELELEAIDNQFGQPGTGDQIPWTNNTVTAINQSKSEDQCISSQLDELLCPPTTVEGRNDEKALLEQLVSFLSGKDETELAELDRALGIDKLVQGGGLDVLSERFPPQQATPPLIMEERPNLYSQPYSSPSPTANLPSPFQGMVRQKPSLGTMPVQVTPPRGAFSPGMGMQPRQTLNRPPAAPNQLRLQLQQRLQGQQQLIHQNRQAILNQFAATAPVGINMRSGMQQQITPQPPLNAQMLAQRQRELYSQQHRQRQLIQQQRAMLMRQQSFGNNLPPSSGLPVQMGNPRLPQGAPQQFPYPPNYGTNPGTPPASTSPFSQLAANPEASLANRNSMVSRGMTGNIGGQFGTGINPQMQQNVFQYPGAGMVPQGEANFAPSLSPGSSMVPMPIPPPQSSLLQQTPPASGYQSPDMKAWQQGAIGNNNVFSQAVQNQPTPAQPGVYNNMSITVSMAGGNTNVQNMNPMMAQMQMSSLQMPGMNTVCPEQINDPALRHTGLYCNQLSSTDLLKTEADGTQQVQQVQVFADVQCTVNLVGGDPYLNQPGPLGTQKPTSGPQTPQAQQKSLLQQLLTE
The nature of test [2]: repression of VP16-driven luciferase reporter – cell-based, luminescence, high throughput, counter-screen for SRC1 inhibitor project (AID 588824). Conditions: cell-based VP16 transactivation luciferase luminescence; at 3.6 µM; stronger effect = higher value. For orientation: In a reporter assay the amount or activity of a reporter protein is the signal.

Unmarked numbers belong to inactive results. The source made the active and inactive calls. Rule as the data show it, unless noted: active = inhibition above about 25%; inactive = the rest.

As for `Cc1c(/C(O)=C2\C(=O)C(=O)N(CCCN(C)C)C2c2ccccc2)cnn1-c1ccccc1` (centres undefined), the inhibition was 6.48% in test [1] and -4.83% in test [2].
The matching figures for `COc1cc(OC)c(NS(=O)(=O)c2ccc(Cl)c(C(=O)OC(C)C(=O)N3CCCC3)c2)cc1Cl` (centres undefined): -10.2% and 10.7%.
On the same counts, the results for `Cc1ccc2oc(C(=O)NC3CCS(=O)(=O)C3)cc(=O)c2c1` (centres undefined) are -6.08% and -12.1%.
On the same counts, the results for `C=C(C)Cn1c(SCC(=O)O)nc2c1c(=O)[nH]c(=O)n2C` are 5.38% and 10.2%.
For `COc1cc(C(=O)NCCOc2cc(C)ccc2C(C)C)cc(OC)c1OC`, the inhibition in test [1] is -14.4%; in test [2] it was 23.8%.
On the same counts, the results for `C=C(C)c1cccc(C(C)(C)NC(=O)N(Cc2ccccc2)Cc2ccco2)c1` are -2.08% and -0.46%.
In the case of `CN=C(C)/C(C(=O)OC)=C(/O)c1c(F)cccc1F`, the inhibition in test [1] was -28.3%; in test [2] it was 3.9%.
The matching figures for `CC(=O)c1cc2c(C)cc(=O)oc2cc1O`: 19.4% and 6.17%.
The matching figures for `CCCCCC(=O)N1CCN(S(=O)(=O)c2ccc3c(c2)OCCO3)CC1`: -2.33% and -1.65%.
The matching figures for `CC(=C\c1ccccc1)/C=C1/SC(=S)N(CCC(=O)O)C1=O`: -20.4% and -5.15%.
With `CC1(C)Cc2nc(N)c(=O)sc2C1`, the inhibition in test [1] is -1.79%; in test [2], 5.55%.
The matching figures for `Cc1nnc(N2CCN(Cc3ccccc3)CC2)[nH]c1=O`: -4.97% and -7.63%.
On the same counts, the results for `COC(=O)c1sc2cnccc2c1N` are 21.5% and 4.54%.
Take `O=C(O)c1cc(=O)[nH]c2ccc(S(=O)(=O)Nc3ccc(F)cc3)cc12`: the values for the inhibition in test [1] and in test [2] were -12.9% and 7.7%, respectively.
The matching figures for `CC(=O)c1cccc(NC(=O)c2cc(Cl)sc2Cl)c1`: -60.7% and -30.6%.
On the same counts, the results for `COc1cc2c(cc1OC)CN(CC(=O)Nc1cccc([N+](=O)[O-])c1)CC2` are 4.85% and 6.41%.
On the same counts, the results for `Cc1sc2ncnc(N3CCC(C(=O)Nc4cc(S(C)(=O)=O)ccc4Cl)CC3)c2c1C` are 14.9% and 9.27%.
As to `COc1ccc(-c2cc(C(=O)NCCCN3CCOCC3)c3ccccc3n2)cc1OC`, the inhibition in test [1] is -12.4%; in test [2] it was -2.84%.
The matching figures for `COc1ccc(-c2csc(N3CCN(c4cc(C)nc5ccccc45)CC3)n2)cc1OC`: -18% and 20.4%.
As to `Cc1ccoc1C(=O)NCCNC(=O)c1occc1C`, the figures for the inhibition in test [1] and in test [2] were -20.6% and -15.1%, respectively.
On the same counts, the results for `CCOc1ccc(-c2[nH]ncc2-c2ccc(Cl)cc2)c(O)c1` are -8.3% and 3.27%.
The matching figures for `CC[C@H](C)[C@H](NC(N)=O)C(=O)NCCc1ccc(OC)c(OC)c1`: -11% and -10.9%.
On the same counts, the results for `Cc1c(C(=O)N2CCN(Cc3ccc4c(c3)OCO4)CC2)sc2ncnc(N3CCN(c4ccccc4)CC3)c12` are 11.3% and 19.7%.
In the case of `CCCCc1ccc(NC(=O)c2ccc(N(C)S(C)(=O)=O)cc2)cc1`, the inhibition was -25.4% in test [1] and 31.3% (active) in test [2].
The matching figures for `CCCc1cc(=O)oc2c(C)c(O[C@@H]3O[C@H](CO)[C@@H](O)[C@H](O)[C@H]3O)ccc12`: -6.26% and -0.67%.
The matching figures for `COc1cc(C(C)=O)ccc1OCC(=O)Nc1ccccc1N1CCCCC1`: 9.15% and 8%.
On the same counts, the results for `Cc1ccc(C(=O)Nc2c3c(nn2C(C)(C)C)CS(=O)(=O)C3)cc1[N+](=O)[O-]` are -11% and -9.8%.
As to `CCCS(=O)(=O)c1c(S(=O)(=O)CCC)c2c(C)cccn2c1C(=O)N/N=C/c1cc(O)cc(O)c1`, the values for the inhibition in test [1] and in test [2] were 20.8% and 24.6%, respectively.
On the same counts, the results for `Cc1ccc(C)c(S(=O)(=O)N2CCN(C(=O)C3CCN(C(=O)c4ccc(F)cc4)CC3)CC2)c1` are -10.9% and 1.93%.
On the same counts, the results for `COc1ccc(C(=O)Cn2c(Br)nc3c2c(=O)n(C)c(=O)n3C)cc1` are -2.41% and 11.5%.
The matching figures for `CCc1cc(=O)[nH]c(SCC(=O)NCc2ccc3c(c2)OCO3)n1`: -4.66% and 1.83%.
With `CCOc1ccc(CSC(=N)N)cc1Cl`, the inhibition is -21.1% in test [1] and 9.52% in test [2].

Usually inhibition stands for the change of the read-out against control, counted positive when it falls.
